# This excerpt belongs to a sample that is enriched for hits.
# AMPAR-TARP mod: modulators of AMPA receptor GluA2-stargazin complexes. O88602+P19491. HEK293 GluA2+stargazin, membrane potential dye (FDSS), glutamate EC50; hits were called plate by plate, in both directions. calls only at 30 µM. actives 3.5% (n = 40,000);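 active = any of four per-well response measures lying three or more SD from its plate-wide compound average, in either direction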
# GIRK2 act: GIRK2 channel activators by thallium flux. 34,000 tested, under 10 active. HEK293 GIRK2/NPY4 cells, thallium flux fluorescence. P48051. activation (% efficacy), % for hits at 37.5 µM. AID 1259324;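 active = primary screen hit, no activity in plain HEK293 cells, and in GIRK2-only cells above 5% efficacy rising with concentration; inactive = the rest, including fluorescent compounds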;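 also: efficacy is normalized control-subtracted fluorescence 15 s after thallium addition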
# Target sequence (P48051 whole entry, looked up): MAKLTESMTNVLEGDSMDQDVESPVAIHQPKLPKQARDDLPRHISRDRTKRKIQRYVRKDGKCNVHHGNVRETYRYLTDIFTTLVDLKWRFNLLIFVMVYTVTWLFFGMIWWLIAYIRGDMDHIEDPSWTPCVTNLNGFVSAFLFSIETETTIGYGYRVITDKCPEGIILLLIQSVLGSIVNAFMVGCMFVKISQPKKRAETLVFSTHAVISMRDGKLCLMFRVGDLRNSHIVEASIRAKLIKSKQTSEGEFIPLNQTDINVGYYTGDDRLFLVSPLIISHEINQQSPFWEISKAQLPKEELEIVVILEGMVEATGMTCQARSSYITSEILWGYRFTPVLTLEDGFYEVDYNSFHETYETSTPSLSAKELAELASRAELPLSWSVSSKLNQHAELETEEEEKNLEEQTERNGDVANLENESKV
# An asterisk follows results filed as active; i = inactive; . = no result shown; + = active, no number; ! = not confirmed by another sample; [ ] = remark or other dose.
SMILES,AMPAR-TARP mod,GIRK2 act
COCCN1CCC(CNS(=O)(=O)c2cccc3ccccc23)CC1,i,i
CCOc1ccc(-n2nnnc2CN2CCN(C(=O)c3cc(C)on3)CC2)cc1,i,i
CCC(=O)OCCN1C(=O)c2cccc3c(N4CCCCC4)ccc(c23)C1=O,+,.
COc1ccc(-c2csc(-n3nc(C)cc3NC(=O)c3ccco3)n2)cc1OC,i,i
Cc1ccc(S(=O)(=O)Nc2nc(CCC(=O)NCc3ccc(F)cc3)cs2)cc1,i,i
O=C(CCc1ccccc1)Nc1ccc2c(c1)N(C(=O)C1CCCC1)CC2,.,i
O=C(NCC1(O)CCCC1)c1cc(Br)ccc1Cl,i,i
CCCn1nc(-c2ccc(OC)c(OC)c2)ccc1=O,i,i
CC(=O)Nc1ccc(NC(=O)c2ccc(=O)n(Cc3ccccc3Cl)c2)cc1,i,i
Cn1nnc2c(N3CCN(C(=O)COc4ccc(Cl)cc4)CC3)ncnc21,.,i
COc1cc(C2NC(=O)NC(O)(C(F)(F)F)C2C(C)=O)ccc1OCc1ccccc1 (configuration not stated),+,.
CCOc1cc(C(c2c(O)cc(C)[nH]c2=O)c2c(O)cc(C)[nH]c2=O)ccc1O,i,i
Cc1cc(C)n(CCNC(=O)Cn2c3c(c4ccccc42)CCC3)n1,i,i
Cc1n[nH]c(C)c1S(=O)(=O)N1CCN(c2ccc(-c3ccccn3)nn2)CC1,+,i
CC(C)(C)c1ccc(C(=O)N2CCC3(CC2)CC(=O)c2ccccc2O3)cc1,i,.
CS(=O)(=O)c1ccc(CC(=O)Nc2cccc([N+](=O)[O-])c2)cc1,i,.
COc1cccc(C(CNC(=O)C2CCCCC2)N2CCOCC2)c1 (configuration not stated),+,.
CSc1ccc(CC(=O)Nc2ccc([N+](=O)[O-])cc2)cc1,+,.
O=C(Nc1nc2ccc([N+](=O)[O-])cc2s1)c1ccc(=O)n(Cc2ccccc2)c1,+,i
COc1ccc(Cl)cc1NC(=O)CC(NCCCN(C)C)C(=O)O (configuration not stated),i,.
Cc1nc2ccc(S(=O)(=O)NCCCn3nc(-c4ccccc4)ccc3=O)cc2s1,i,i
Cn1nnc2c(N3CCN(C(=O)Nc4cccc(Cl)c4)CC3)ncnc21,i,i
O=C(N(CCc1ccccc1)Cc1ccccn1)C12CC3CC(CC(C3)C1)C2,+,i
Cn1c(=O)c2cc(C(=O)NCCc3ccccc3)sc2n(C)c1=O,i,i
N#Cc1nc(-c2ccc(S(=O)(=O)N3CCCCCC3)cc2)oc1NCCN1CCOCC1,i,i
SMILES,AMPAR-TARP mod,GIRK2 act
CC(C)(C)C(=O)Nc1sc(SCC(=O)NC2CC2)nc1-c1ccccc1,i,i
O=C(Nc1cc(-c2ccccc2)nn1CCO)c1cccc(Cl)c1,+,i
COCCN1CCC(CNS(=O)(=O)c2ccc(OC)c(C)c2)CC1,i,i
Cc1ccc(-n2ncc3c(=O)n(CC(=O)N4CCc5ccccc54)cnc32)c(C)c1,+,.
CN(C)C(CNC(=O)c1ccc2ccccc2c1)c1cccs1 (configuration not stated),i,i
COCCCn1c(N)c(S(=O)(=O)c2ccc(Cl)cc2)c2nc3ccccc3nc21,+,i
O=[N+]([O-])c1cccc(S(=O)(=O)NCC2COC3(CCCCC3)O2)c1 (configuration not stated),+,i
Cc1cccc(NC(=O)C(=O)NCC(c2cccc3ccccc23)N2CCCC2)c1C (configuration not stated),i,i
COc1cccc2sc(=NC(=O)c3cc(C)no3)n(C)c12,+,i
O=C(Nc1ccccc1-c1nc2ccccc2[nH]1)c1cc2ccccc2o1,i,.
COc1ccc(S(=O)(=O)CCCC(=O)Nc2nc(-c3cccc([N+](=O)[O-])c3)cs2)cc1,i,i
O=C(NCC1CCN(Cc2ccsc2)CC1)c1cccc(F)c1,.,i
CCC(=O)Nc1nc2ccc([N+](=O)[O-])cc2s1,+,i
COc1ccccc1-c1csc(/C(C#N)=C2\C=CC=CN2C)n1,+,i
COc1ccc(-c2ccc(=O)n(CCNS(=O)(=O)c3ccc4c(c3)CCCC4)n2)cc1,i,.
COc1ccc(C(=O)NCCS(=O)(=O)N(C)C)cc1,i,.
COc1ccc(CNC(=O)C(=O)NCC(c2ccc(OC)cc2)N2CCOCC2)cc1 (configuration not stated),.,i
N#Cc1ccc(Cl)cc1NC(=O)c1ccc(=O)n(Cc2ccccc2Cl)c1,i,i
CCOC(=O)c1c(NC(=O)c2cc(C)nn2C)sc2c1CCN(CC)C2,+,i
O=C(Cc1ccc(F)cc1)NCC(c1ccc(F)cc1)N1CCOCC1 (configuration not stated),i,.
O=C(NCCn1ncc2c(N3CCCC3)ncnc21)c1ccc(=O)oc1,+,.
CN1C(=O)c2ccc(NC(=O)c3ccno3)cc2C1=O,+,.
CCC(=O)N(CCC1(c2ccc(OC)cc2)CCOC(C)(C)C1)Cc1ccc(Cl)cc1 (configuration not stated),+,.
CCOc1ccc(/C(O)=C2\C(=O)C(=O)N(CCN(CC)CC)C2c2ccccn2)cc1 (configuration not stated),i,.
CN1CCc2c(sc(NC(=O)c3ccc4ncsc4c3)c2-c2nc3ccccc3s2)C1,i,.
SMILES,AMPAR-TARP mod,GIRK2 act
CC(=O)N1CCCC1c1nc2ccccc2n1CCCOc1c(C)cccc1C (configuration not stated),+,i
COc1ccc(CCS(=O)(=O)NCC2CCN(c3ncccn3)CC2)cc1,i,i
Cc1cc(-c2nnc(NC(=O)/C=C/c3ccccc3)o2)nn1C,i,i
CCOc1cccc2sc(N(CCN3CCOCC3)C(=O)/C=C/c3cccs3)nc12,i,i
O=C(NCCn1nc(-c2cccs2)ccc1=O)NCc1ccccc1,i,i
CCOc1cc(C)ccc1S(=O)(=O)N1CC(C)CC(C)C1 (configuration not stated),+,.
Cn1cc(/C=C2\SC(=O)N(CCC(=O)O)C2=O)c2ccccc21,i,.
CCCOc1cn(-c2ccc(F)cc2)nc1C(=O)NCCC(C)C,+,i
COc1ccc(S(=O)(=O)N2CCSC2c2ccc(Br)cc2)cc1 (configuration not stated),i,.
O=c1ccc(-c2ccccc2)nn1CCCNS(=O)(=O)c1ccc2c(c1)CCCC2,+,i
Cc1c(NC(C)c2cc(Cl)ccc2O)c(=O)n(-c2ccccc2)n1C (configuration not stated),+,.
CC(=O)Nc1ccc(NC(=O)CSc2ccc(S(=O)(=O)C(F)(F)F)cc2[N+](=O)[O-])cc1,i,.
O=C(CN1C(=O)c2ccccc2S1(=O)=O)Nc1nc2ccc([N+](=O)[O-])cc2s1,i,i
CCOC(=O)c1ccc(S(=O)(=O)NCCOc2ccc(-c3ccccc3)nn2)cc1,+,i
Cc1nccn1CCNC(=O)C(=O)NCc1cccs1,.,i
CS(=O)(=O)N1CCC(CNC(=O)CCS(=O)(=O)c2ccccc2)CC1,.,i
Cc1ccc(Cl)c2sc(NC(=O)Cc3ccc(S(C)(=O)=O)cc3)nc12,i,.
COc1ccccc1-c1ccc(=O)n(CC(=O)NCCc2ccc(S(N)(=O)=O)cc2)n1,i,i
